Compound activity from PubChem BioAssay.
Shown are actives, neighbours in structure and some others; about 10% of the full set was active somewhere.
BAZ2B inh: qHTS Assay for Inhibitors of BAZ2B. Bromodomain adjacent to zinc finger domain protein 2B (Homo sapiens), Q9UIF8. AlphaScreen BAZ2B-H3K14Ac peptide displacement. Potency, µM (doses to about 114 µM), most hits filed as inhibitors. hit rate 4.4% among 360,000; further: nearly all actives have a fitted effect of over 60% in size
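BAZ2B (50 nM) with biotin-H3(5-23)K14Ac peptide (50 nM) in PBS pH 7.4, 0.01% Tween-20, preformed 30 min, then compound 30 min at room temperature; top concentration 110uM. AlphaScreen streptavidin donor/nickel chelate acceptor beads (10 ug/mL final), 20 min dark, signal read.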
G9a inh: qHTS Assay for Inhibitors of Histone Lysine Methyltransferase G9a; Histone-lysine N-methyltransferase EHMT2 (Homo sapiens), Q96KQ7; G9a H3K9 monomethylation, AlphaScreen, 2 h; Potency, µM (titrated, usually from 102 µM), hits mostly inhibitors; hit rate 8.8% among 350,000; AID 504332, 2011; further: nearly all actives have a fitted effect of over 75% in size
Target sequence (Q96KQ7 913-1193 limits assumed): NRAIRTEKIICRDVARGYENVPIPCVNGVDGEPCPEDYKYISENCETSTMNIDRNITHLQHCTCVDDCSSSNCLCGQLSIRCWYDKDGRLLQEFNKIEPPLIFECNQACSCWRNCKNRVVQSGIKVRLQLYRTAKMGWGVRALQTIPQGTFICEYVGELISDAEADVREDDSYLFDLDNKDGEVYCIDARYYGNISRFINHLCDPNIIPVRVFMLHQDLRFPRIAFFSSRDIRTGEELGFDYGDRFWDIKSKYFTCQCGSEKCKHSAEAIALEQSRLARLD
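AlphaScreen detection with an anti-monomethyl H3K9 antibody quantified product after a 2 h room-temperature reaction containing 500 nM biotinylated H3K9 peptide, 20 µM SAM and 20 nM enzyme, which had been preincubated 15 min with compound.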
JMJD2A Tudor: qHTS Assay for Inhibitors of JMJD2A-Tudor Domain; Lysine-specific demethylase 4A (Homo sapiens), O75164; hit rate 4.4% among 390,000; AID 504339, 2011; Potency, µM (series often up to 114 µM), actives largely listed as inhibitors; AlphaScreen JMJD2A-Tudor / H3K4me3 peptide binding; further: nearly all actives have a fitted effect of over 50% in size
HP1b chromo inh: HTS for Inhibitors of HP1-beta Chromodomain Interactions with Methylated Histone Tails. Chromobox protein homolog 1 (Homo sapiens), P83916. AlphaScreen HP1-beta / biotin-H3K9me3 peptide binding. Potency, µM (doses to about 114 µM), most hits filed as inhibitors. hit rate 0.56% among 390,000; further: nearly all actives have a fitted effect of over 70% in size
Target sequence (P83916 whole entry, looked up): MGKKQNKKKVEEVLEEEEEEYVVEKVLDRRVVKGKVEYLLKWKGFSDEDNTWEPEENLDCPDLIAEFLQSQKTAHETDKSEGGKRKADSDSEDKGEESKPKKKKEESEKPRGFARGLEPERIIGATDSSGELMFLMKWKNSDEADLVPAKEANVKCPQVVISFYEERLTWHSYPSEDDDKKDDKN
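AlphaScreen: HP1-beta (50 nM) preformed 30 min with biotin-H3(1-18)K9me3 peptide (50 nM) in PBS pH 7.4, 0.01% Tween-20. Compound added for 30 min at RT, then streptavidin donor/nickel chelate acceptor beads (10 ug/mL) for 30 min.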
GLS inhibitor: qHTS for Inhibitors of Glutaminase (GLS) | Glutaminase kidney isoform, mitochondrial (Homo sapiens), O94925 | GLS enzymatic activity, qHTS titration | Potency, µM (series often up to 45.5 µM), most hits filed as inhibitors | hit rate 0.21% among 410,000 | AID 624170, 2012
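Glutamate formation by hKGA was monitored fluorometrically using coupled glutamate oxidase, HRP and Amplex Red. Substrate was added as 1 mM L-glutamine solution; incubation was 30 min at RT after an initial read.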
Large screens that a line does not name were inactive; ! = not confirmed by another sample. The call rests on the fitted dose curve; in most records, active means well fitted curve in the direction sought with a large enough effect; inconclusive means small, poorly fitted or top-dose-only effect, or another doubt; inactive means no such curve, though single readings can be large; an effect the other way counts as inactive or inconclusive.

CCCCNC(=O)CCC(=O)NNc1nc2ccccc2c2nc(-c3ccccc3)nn12	BAZ2B inh 89.1µM!
COc1nccnc1NS(=O)(=O)c1ccc(NCc2cc(Br)ccc2O)cc1	BAZ2B inh inconclusive, G9a inh 45µM, HP1b chromo inh inconclusive
C=CCN1C(=O)c2ccc(C(=O)N(C)CC(=O)Nc3c(C)cccc3C)cc2C1=O	G9a inh 50µM
Cc1ccc(Cl)cc1N1CCN(CCCNc2ncnc3onc(-c4ccc(F)cc4)c23)CC1	G9a inh inconclusive
CCn1ccnc1CNC(=O)CC1C(=O)NCCN1Cc1ccccc1F (centres undefined)	none
CN(C)CCNc1nc2sc3c(c2c(=O)n1Cc1ccccc1)CCCCC3	BAZ2B inh 35.5µM, G9a inh inconclusive, JMJD2A Tudor 50.1µM
Cc1ccc(OCCNC(=O)C(=O)NCc2ccco2)cc1	none
COC(=O)c1ccccc1NC(=O)NC1CCN(Cc2ccccc2)CC1	none
COc1cc2ccc(=O)oc2cc1O	none
Cc1ccc(C)c(-n2c(N)c(C(N)=O)sc2=S)c1	G9a inh inconclusive
COc1ccccc1C=NN1CCCCCC1	JMJD2A Tudor 45µM, HP1b chromo inh inconclusive (no result: BAZ2B inh, G9a inh)
CC(C)CN(C(=O)COC(=O)c1ccc2c(c1)NC(=O)CS2)C1CCS(=O)(=O)C1 (centres undefined)	G9a inh inconclusive, HP1b chromo inh inconclusive
COc1cc(C(=O)Nc2nc(N)n(-c3ccccc3)n2)cc(OC)c1OC	BAZ2B inh 50µM
Cc1ccc(NC(=O)CSCC#N)cc1	G9a inh 50µM
CCOc1cc(C(=O)N2CC(=O)Nc3ccc(F)cc3C2c2ccccc2)cc(OCC)c1OCC (centres undefined)	none
O=C(OCC#CCSc1nnc(-c2cccc3ccccc23)o1)c1ccc(SC(F)(F)F)cc1	none (no result: BAZ2B inh, G9a inh, HP1b chromo inh, GLS inhibitor)
CCCCn1nc(C(=O)N(C)CC(=O)Nc2cccc(F)c2)c2ccccc2c1=O	G9a inh 35.5µM
CC1CCCC(NC(=O)COC(=O)c2ccc3ncsc3c2)C1C (centres undefined)	none
CC(=O)c1cccc(NC(=O)c2cc(S(=O)(=O)N3CCCCC3)ccc2N2CCOCC2)c1	none (no result: BAZ2B inh, G9a inh, JMJD2A Tudor, HP1b chromo inh)
COc1cc(C(=O)Nc2ccc(OCC(=O)N3CCOCC3)cc2C)cc(OC)c1OC	none
c1ccc2c(-c3cncc4ccccc34)cncc2c1	none (no result: BAZ2B inh, G9a inh)
CN(C[C@H](Cc1ccccc1)N(C[C@H](Cc1cccc2ccccc12)N(CCc1ccccc1)N=O)N=O)N=O	BAZ2B inh 71µM, G9a inh inconclusive, JMJD2A Tudor inconclusive
Cc1nn(-c2cccc(Cl)c2)c2nc(-c3cccnc3)cc(C(F)(F)F)c12	none
Cc1ccc(NC(=O)CN2C(=O)S/C(=C\c3cc(C)n(C)c3C)C2=O)cc1	none
COc1cccc(CNC(=O)c2cc3c(s2)-c2c(C)cccc2OC3)c1	none
CCCCn1c(=O)[nH]c(=O)c2c1nc(-c1ccc([N+](=O)[O-])cc1)n2CC	G9a inh inconclusive
CCn1c(-c2cc(-c3ccc(C)cc3)nc3ccccc23)n[nH]c1=S	BAZ2B inh inconclusive, G9a inh 8.91µM
CC1S/C(=N/N=C/c2cccc([N+](=O)[O-])c2)NC1=O (centres undefined)	BAZ2B inh inconclusive, G9a inh 13µM
COc1ccccc1C(=O)NCC(=O)N/N=C/c1ccc([N+](=O)[O-])cc1	none
CCN(CC)S(=O)(=O)c1cccc(C(=O)N/N=C/c2ccccn2)c1	BAZ2B inh 56µM, G9a inh inconclusive, JMJD2A Tudor inconclusive
CCOCCCNC(=O)C(NC(=O)c1ccccc1O)c1ccc(C)cc1 (centres undefined)	G9a inh 5.6µM
CC(=O)Nc1ccc(SCC(=O)Nc2oc(C)c3c(C)n[nH]c(=O)c23)cc1	G9a inh 50.1µM
CCOC(=O)Cc1csc(NC(=O)CSc2nc(C)cc(C)n2)n1	none (no result: BAZ2B inh, G9a inh)
COc1cccc(/C=C2\N=C(C3CCCCC3)OC2=O)c1OC	none
O=S(=O)(c1ccc(F)cc1)N1CCN(CC(O)COc2ccccc2F)CC1 (centres undefined)	BAZ2B inh 20µM, G9a inh 8.9µM, JMJD2A Tudor 7.9µM, HP1b chromo inh 25µM
O=C(COC(=O)c1cccc(S(=O)(=O)N2CCN(c3ccccc3)CC2)c1)NCc1ccco1	BAZ2B inh 44.7µM, G9a inh 44.7µM, JMJD2A Tudor 22.4µM
COc1ccc(OC)c(CN2CCN(Cc3cc(OC)c(OC)c(OC)c3)CC2)c1	BAZ2B inh 79µM, JMJD2A Tudor 22µM, HP1b chromo inh inconclusive
Cc1nn(CCCC(=O)O)c(C)c1[N+](=O)[O-]	none
Cc1ccc(OCCn2c(=S)[nH]c3c(N)ncnc32)cc1	G9a inh 3.55µM, JMJD2A Tudor 5.01µM, HP1b chromo inh inconclusive, GLS inhibitor inconclusive
Cc1ccc2cc(C#N)c(NCCNC(=O)C3CC3)nc2c1C	none
O=C(O)c1cc(-c2ccco2)nn1-c1ccc(Cl)cc1	BAZ2B inh 50µM, G9a inh 10µM, JMJD2A Tudor 50µM, HP1b chromo inh inconclusive
C=CC[n+]1c(-c2ccc(OC)cc2)csc1NNC(=O)Nc1ccccc1	BAZ2B inh 10µM, G9a inh 14.1µM, JMJD2A Tudor 50.1µM
S=C(Nc1ccc2nsnc2c1)N1CCCCC1	G9a inh 16µM, GLS inhibitor inconclusive
Cc1nn(CCC(=O)NNC(=S)Nc2ccc(Cl)cc2)c(C)c1[N+](=O)[O-]	G9a inh 10µM
COc1ccc(C2/C=C\CN([S+](=O)([O-])c3ccc4ccccc4c3)C(C)C(=O)N2Cc2ccc(F)cc2)cc1 (centres undefined)	none (no result: BAZ2B inh, G9a inh, GLS inhibitor)
COc1ccc(C(=O)Nc2nnc(S(=O)(=O)N3CCC(C)CC3)s2)cc1OC	BAZ2B inh inconclusive, G9a inh 13µM!, JMJD2A Tudor inconclusive
CCOc1ccc(C(=O)CC(NCc2cccs2)C(=O)O)cc1 (centres undefined)	G9a inh 25µM, JMJD2A Tudor 89µM
Cc1ccc(S(=O)(=O)CCc2nnc(NC(=O)CCl)s2)cc1C	G9a inh 79µM
O=C(c1cn(CCOc2ccc(Cl)cc2)c2ccccc12)C1CCCCC1	none
COc1ccccc1N1CCN(/N=C\c2sccc2C)CC1	BAZ2B inh 13µM, G9a inh 16µM, JMJD2A Tudor inconclusive
COc1ccc(-c2cc(OC(=O)c3cccc(Cl)c3)c3c(C)oc(C)c3c(=O)c2)cc1	BAZ2B inh 50.1µM, G9a inh 14.1µM, JMJD2A Tudor inconclusive
Cc1cc(C)c(OCCNCc2ccccc2)c(C)c1	BAZ2B inh 50µM, G9a inh 7.1µM, JMJD2A Tudor 1.1µM
O=C(O)c1ccc(-n2cc(-c3cc4ccccc4oc3=O)[nH]c2=S)cc1	JMJD2A Tudor 1.3µM
CCc1nc2ccc(C(=O)NC3CCN(Cc4ccccc4)CC3)cn2c1N(C)Cc1cc2ccccc2s1	none (no result: BAZ2B inh, G9a inh, JMJD2A Tudor, HP1b chromo inh)
